We go through 1 sequence from publication PMC7862700, “An all-to-all approach to the identification of sequence-specific readers for epigenetic DNA modifications on cytosine”.

Holding throughout (test): DAPPL (digital affinity profiling via proximity ligation, sequencing); 10 mM Tris-HCl pH 7.5, 50 mM NaCl, 1 mM DTT, 4% glycerol, room temperature, 30 min; GST-TFs on glutathione beads, 16-mer random dsDNA library, 0.1% formaldehyde crosslink after washing; high values mean tight binding
For one assay, the target named is T1, FLI1 (Homo sapiens, UniProt Q01543 1-452).
T1 sequence: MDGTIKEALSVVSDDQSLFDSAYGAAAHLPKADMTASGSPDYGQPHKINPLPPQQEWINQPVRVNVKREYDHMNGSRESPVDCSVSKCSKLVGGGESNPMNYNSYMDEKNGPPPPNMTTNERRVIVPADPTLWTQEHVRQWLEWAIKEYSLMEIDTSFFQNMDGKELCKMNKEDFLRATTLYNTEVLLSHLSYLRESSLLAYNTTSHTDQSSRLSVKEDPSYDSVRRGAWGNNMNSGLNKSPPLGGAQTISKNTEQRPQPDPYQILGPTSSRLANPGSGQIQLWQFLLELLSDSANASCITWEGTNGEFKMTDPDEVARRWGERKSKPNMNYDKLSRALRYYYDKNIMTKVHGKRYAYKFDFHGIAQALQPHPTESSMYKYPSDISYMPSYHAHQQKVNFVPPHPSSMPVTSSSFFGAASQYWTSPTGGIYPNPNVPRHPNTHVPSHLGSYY
The note with it: protein: recombinant; tags: N-terminal GST; dsDNA, one strand shown. The procedure, abridged: (§1)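 Each value of binding signal is a hexamer's read frequency for a factor divided by the same hexamer's frequency in the tag-only sample. Barcoded, bead-captured GST fusions of human transcription factors made in yeast were pooled with that sample and incubated with 200 nmole of a random double-stranded 16-mer DNA library in Tris/NaCl/DTT/glycerol buffer at room temperature for 30 min. Washing, 0.1% formaldehyde crosslinking, proximity ligation, PCR and Illumina NextSeq500 sequencing followed.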

The target of a further assay is T2, ELK1 (Homo sapiens, UniProt P19419 1-428).
T2 sequence: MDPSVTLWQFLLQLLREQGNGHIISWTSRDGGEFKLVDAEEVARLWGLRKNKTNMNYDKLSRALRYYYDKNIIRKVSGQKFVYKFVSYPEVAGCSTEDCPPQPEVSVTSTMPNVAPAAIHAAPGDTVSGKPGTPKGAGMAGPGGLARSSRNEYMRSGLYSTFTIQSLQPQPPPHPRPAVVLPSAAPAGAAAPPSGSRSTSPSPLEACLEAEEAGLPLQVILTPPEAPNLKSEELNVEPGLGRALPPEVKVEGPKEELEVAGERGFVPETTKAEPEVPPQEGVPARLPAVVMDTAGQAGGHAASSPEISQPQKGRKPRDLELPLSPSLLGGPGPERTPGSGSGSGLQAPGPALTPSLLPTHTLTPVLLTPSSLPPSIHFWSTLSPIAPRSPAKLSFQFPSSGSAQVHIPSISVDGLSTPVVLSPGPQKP
The note with it: protein: recombinant; tags: N-terminal GST; dsDNA, one strand shown. The essentials:
as §1

In another assay the target is T3, GABPA (Homo sapiens, UniProt Q06546 1-454).
T3 sequence: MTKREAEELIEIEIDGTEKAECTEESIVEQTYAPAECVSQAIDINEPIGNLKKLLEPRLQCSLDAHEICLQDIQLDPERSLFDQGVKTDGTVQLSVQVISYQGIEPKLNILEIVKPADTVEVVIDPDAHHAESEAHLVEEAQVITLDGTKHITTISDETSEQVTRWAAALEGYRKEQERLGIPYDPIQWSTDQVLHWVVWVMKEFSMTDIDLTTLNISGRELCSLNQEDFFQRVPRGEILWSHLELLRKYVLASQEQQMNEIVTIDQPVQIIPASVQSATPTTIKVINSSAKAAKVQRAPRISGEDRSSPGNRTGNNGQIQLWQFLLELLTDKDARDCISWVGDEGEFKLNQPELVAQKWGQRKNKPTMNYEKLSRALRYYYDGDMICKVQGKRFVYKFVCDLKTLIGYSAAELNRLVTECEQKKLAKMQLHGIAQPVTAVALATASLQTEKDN
The note with it: protein: recombinant; tags: N-terminal GST; dsDNA, one strand shown. The essentials:
as §1

Another assay has as its target T4, ERG (Homo sapiens, UniProt P11308 1-479).
T4 sequence: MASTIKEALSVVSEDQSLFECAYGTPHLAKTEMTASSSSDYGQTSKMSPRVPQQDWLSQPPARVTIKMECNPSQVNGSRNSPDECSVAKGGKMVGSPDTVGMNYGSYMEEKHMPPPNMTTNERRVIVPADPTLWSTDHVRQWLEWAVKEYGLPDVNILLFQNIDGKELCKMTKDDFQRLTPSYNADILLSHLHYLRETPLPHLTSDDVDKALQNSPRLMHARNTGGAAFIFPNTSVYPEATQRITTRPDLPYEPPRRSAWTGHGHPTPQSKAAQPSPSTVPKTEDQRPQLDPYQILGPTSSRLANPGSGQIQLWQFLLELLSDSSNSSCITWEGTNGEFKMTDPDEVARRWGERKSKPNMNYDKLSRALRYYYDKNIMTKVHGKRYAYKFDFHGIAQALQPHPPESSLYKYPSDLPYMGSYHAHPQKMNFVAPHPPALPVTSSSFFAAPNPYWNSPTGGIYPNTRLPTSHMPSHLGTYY
The note with it: protein: recombinant; tags: N-terminal GST; dsDNA, one strand shown. The essentials: as §1

Another assay has as its target ELF1 (Homo sapiens, UniProt P32519 1-619). The note with it: protein: recombinant; tags: N-terminal GST; dsDNA, one strand shown. The procedure, abridged:
as §1

The target in the next assay is T5, EHF (Homo sapiens, UniProt Q9NZC4 1-300).
T5 sequence: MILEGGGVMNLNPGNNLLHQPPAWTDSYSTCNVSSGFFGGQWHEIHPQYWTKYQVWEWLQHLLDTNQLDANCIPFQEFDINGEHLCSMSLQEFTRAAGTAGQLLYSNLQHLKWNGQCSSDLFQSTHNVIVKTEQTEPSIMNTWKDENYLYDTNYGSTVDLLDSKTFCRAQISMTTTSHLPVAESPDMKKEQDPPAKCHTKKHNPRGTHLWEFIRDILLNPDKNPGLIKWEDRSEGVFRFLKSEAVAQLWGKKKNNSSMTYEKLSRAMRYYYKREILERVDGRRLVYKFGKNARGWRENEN
The note with it: protein: recombinant; tags: N-terminal GST; dsDNA, one strand shown. The procedure, abridged: as §1

The target in another assay is SPI1 (Homo sapiens, UniProt P17947 1-270). The note with it: protein: recombinant; tags: N-terminal GST; dsDNA, one strand shown. The procedure, abridged: as §1
The target in a further assay is SPIB (Homo sapiens, UniProt Q01892 1-262). The note with it: protein: recombinant; tags: N-terminal GST; dsDNA, one strand shown. The procedure, abridged: as §1
Chain of SPIB (Q01892 whole entry): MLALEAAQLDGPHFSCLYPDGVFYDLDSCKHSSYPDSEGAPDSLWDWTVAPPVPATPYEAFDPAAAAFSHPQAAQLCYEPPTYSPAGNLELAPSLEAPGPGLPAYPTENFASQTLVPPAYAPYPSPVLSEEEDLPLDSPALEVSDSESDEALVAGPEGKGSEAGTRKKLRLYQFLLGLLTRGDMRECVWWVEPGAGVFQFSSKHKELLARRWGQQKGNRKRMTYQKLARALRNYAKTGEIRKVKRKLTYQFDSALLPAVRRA
In the next assay the target is T6, ELK3 (Homo sapiens, UniProt P41970 1-407).
T6 sequence: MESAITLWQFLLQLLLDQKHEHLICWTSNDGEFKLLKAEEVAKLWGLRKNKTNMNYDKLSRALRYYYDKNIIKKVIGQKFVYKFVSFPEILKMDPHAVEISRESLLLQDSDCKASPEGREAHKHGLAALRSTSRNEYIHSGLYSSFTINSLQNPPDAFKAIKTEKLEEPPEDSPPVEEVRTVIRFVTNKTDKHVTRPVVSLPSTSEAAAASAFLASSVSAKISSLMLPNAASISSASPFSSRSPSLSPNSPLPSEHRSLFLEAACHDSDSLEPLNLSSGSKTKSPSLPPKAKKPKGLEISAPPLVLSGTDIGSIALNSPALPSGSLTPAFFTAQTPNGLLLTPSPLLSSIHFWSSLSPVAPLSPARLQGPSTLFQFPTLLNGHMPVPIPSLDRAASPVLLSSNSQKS
The note with it: protein: recombinant; tags: N-terminal GST; dsDNA, one strand shown. The procedure, abridged: as §1

The target of another assay is T7, FEV (Homo sapiens, UniProt Q99581 1-238).
T7 sequence: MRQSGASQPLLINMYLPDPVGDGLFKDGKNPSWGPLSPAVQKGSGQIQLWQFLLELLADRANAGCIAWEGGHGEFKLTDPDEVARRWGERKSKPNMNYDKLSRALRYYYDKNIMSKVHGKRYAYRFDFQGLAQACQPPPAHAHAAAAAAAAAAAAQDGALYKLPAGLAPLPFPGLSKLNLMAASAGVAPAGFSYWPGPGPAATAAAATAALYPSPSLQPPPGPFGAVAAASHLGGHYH
The note with it: protein: recombinant; tags: N-terminal GST; dsDNA, one strand shown. The procedure, abridged: as §1

Another assay deals with ETV5 (Homo sapiens, UniProt P41161 1-510). The note with it: protein: recombinant; tags: N-terminal GST; dsDNA, one strand shown. The procedure, abridged: as §1
Chain of ETV5 (P41161 whole entry): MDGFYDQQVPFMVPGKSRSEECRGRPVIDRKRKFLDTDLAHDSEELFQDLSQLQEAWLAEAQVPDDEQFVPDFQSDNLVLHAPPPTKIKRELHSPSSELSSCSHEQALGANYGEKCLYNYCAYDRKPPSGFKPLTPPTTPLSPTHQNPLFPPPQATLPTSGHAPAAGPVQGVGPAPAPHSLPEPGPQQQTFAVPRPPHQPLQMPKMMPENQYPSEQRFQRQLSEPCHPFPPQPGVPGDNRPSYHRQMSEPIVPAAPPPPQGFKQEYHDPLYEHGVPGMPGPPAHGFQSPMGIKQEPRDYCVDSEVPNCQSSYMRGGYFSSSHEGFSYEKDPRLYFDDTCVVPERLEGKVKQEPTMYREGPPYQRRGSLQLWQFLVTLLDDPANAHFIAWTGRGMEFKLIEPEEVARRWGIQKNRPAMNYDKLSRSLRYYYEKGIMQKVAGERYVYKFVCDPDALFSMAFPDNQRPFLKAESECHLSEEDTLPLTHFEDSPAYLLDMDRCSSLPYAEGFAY
Another assay has as its target HSF1 (Homo sapiens, UniProt Q00613 1-529). The note with it: protein: recombinant; tags: N-terminal GST; chain copies: 3; dsDNA, one strand shown. The essentials: as §1
A further assay concerns the target T8, SPIC (Homo sapiens, UniProt Q8N5J4 1-248).
T8 sequence: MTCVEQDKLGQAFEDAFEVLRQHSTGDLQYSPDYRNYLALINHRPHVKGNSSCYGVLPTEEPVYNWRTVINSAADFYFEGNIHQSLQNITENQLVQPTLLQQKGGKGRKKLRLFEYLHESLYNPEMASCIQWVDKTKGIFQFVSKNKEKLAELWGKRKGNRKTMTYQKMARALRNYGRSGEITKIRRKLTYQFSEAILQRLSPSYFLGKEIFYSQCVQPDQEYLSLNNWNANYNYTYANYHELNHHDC
The note with it: protein: recombinant; tags: N-terminal GST; dsDNA, one strand shown. The procedure, abridged:
as §1

For a further assay, the target named is ELF4 (Homo sapiens, UniProt Q99607 1-663). The note with it: protein: recombinant; tags: N-terminal GST; dsDNA, one strand shown. The essentials:
as §1

Another assay deals with T9, ELK4 (Homo sapiens, UniProt P28324-2 1-405).
T9 sequence: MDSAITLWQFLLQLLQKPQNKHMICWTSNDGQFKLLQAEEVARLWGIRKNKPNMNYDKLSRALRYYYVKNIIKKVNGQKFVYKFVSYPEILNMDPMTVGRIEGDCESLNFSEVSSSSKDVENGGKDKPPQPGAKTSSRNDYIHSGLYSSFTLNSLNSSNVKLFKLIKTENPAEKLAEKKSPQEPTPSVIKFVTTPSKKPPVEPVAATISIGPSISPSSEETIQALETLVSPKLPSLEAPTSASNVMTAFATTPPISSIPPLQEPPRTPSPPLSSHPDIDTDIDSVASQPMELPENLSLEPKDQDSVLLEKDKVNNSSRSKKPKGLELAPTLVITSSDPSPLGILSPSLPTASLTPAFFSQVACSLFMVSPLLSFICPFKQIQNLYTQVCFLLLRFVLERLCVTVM
The note with it: protein: recombinant; tags: N-terminal GST; dsDNA, one strand shown. The essentials:
as §1

Another assay has as its target T10, ETV2 (Homo sapiens, UniProt O00321 1-342).
T10 sequence: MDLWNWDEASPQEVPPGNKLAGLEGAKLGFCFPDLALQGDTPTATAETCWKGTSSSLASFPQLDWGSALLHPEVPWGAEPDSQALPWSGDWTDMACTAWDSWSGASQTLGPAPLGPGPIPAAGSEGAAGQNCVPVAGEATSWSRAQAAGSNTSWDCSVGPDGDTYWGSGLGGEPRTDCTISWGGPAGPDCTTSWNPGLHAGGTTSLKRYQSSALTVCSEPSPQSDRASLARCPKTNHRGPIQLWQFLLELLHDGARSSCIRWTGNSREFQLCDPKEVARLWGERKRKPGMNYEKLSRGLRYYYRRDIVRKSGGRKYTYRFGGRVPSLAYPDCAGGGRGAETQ
The note with it: protein: recombinant; tags: N-terminal GST; dsDNA, one strand shown. The procedure, abridged:
as §1

Another assay deals with T11, ELF3 (Homo sapiens, UniProt P78545 1-371).
T11 sequence: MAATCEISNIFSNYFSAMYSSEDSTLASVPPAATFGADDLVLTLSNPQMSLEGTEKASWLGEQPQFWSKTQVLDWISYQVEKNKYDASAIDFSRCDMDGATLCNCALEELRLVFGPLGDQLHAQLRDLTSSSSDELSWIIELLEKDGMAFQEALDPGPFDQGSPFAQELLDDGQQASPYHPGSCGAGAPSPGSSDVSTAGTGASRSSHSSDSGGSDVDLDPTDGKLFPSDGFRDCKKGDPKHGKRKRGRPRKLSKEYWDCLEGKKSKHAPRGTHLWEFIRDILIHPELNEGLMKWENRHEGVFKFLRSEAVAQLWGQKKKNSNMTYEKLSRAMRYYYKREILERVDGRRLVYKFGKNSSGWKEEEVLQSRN
The note with it: protein: recombinant; tags: N-terminal GST; dsDNA, one strand shown. The essentials:
as §1

Another assay addresses CRX (Homo sapiens, UniProt O43186 1-299). The note with it: protein: recombinant; tags: N-terminal GST; dsDNA, one strand shown. The procedure, abridged: as §1
For a further assay, the target named is ETV1 (Homo sapiens, UniProt P50549 1-477). The note with it: protein: recombinant; tags: N-terminal GST; dsDNA, one strand shown. The procedure, abridged:
as §1

Chain of ELF4 (Q99607 whole entry): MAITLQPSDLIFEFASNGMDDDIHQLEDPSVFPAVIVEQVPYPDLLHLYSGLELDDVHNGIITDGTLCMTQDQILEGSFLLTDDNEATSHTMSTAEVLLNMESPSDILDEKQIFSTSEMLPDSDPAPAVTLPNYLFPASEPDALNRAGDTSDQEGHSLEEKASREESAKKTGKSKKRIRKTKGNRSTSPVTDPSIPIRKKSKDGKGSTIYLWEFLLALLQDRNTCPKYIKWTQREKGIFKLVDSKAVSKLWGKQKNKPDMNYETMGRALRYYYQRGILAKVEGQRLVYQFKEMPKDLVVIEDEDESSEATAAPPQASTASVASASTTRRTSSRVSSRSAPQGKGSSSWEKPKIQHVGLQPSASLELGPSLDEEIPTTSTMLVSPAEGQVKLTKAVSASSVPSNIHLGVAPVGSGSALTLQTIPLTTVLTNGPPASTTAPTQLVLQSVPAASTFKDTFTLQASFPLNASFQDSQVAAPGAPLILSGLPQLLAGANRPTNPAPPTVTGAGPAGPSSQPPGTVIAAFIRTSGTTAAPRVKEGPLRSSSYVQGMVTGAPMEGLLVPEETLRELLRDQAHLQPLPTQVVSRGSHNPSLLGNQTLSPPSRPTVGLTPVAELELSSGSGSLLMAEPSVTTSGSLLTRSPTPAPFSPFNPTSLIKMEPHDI
Chain of ELF1 (P32519 whole entry): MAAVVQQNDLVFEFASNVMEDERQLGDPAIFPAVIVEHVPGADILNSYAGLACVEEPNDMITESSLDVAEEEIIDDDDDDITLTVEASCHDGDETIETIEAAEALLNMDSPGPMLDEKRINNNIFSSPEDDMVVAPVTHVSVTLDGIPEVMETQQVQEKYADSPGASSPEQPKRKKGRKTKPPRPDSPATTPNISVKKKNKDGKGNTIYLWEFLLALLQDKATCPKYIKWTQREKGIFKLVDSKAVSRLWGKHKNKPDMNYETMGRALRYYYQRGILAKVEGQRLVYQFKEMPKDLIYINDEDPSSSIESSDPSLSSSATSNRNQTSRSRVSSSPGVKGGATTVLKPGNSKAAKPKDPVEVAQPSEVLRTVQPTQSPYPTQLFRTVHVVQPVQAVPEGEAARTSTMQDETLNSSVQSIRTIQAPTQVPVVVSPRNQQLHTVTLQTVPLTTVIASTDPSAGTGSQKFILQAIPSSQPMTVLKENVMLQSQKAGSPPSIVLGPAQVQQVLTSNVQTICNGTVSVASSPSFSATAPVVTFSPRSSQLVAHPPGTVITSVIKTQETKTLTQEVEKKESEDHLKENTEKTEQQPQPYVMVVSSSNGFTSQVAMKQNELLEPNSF
Chain of HSF1 (Q00613 whole entry): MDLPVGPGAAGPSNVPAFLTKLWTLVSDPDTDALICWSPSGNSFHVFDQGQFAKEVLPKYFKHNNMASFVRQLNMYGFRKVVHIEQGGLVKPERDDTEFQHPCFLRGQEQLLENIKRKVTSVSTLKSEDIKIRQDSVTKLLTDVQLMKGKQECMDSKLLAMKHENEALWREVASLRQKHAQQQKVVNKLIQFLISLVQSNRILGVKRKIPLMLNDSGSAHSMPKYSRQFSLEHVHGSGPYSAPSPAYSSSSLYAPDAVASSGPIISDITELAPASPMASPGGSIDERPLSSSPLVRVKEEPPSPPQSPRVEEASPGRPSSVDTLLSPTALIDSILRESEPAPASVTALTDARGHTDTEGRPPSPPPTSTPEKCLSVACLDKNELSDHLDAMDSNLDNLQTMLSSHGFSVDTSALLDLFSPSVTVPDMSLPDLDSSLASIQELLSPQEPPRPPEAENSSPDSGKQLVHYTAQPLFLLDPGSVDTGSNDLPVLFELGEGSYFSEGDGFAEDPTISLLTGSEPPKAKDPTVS
Chain of CRX (O43186 whole entry): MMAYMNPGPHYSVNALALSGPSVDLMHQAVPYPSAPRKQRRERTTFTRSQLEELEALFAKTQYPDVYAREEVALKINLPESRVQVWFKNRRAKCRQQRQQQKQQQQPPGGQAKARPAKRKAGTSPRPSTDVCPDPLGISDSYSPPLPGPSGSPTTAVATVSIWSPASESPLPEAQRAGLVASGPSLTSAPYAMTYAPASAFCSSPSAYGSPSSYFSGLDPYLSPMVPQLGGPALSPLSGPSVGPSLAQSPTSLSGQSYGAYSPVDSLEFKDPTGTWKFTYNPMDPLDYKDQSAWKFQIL
Chain of ETV1 (P50549 whole entry): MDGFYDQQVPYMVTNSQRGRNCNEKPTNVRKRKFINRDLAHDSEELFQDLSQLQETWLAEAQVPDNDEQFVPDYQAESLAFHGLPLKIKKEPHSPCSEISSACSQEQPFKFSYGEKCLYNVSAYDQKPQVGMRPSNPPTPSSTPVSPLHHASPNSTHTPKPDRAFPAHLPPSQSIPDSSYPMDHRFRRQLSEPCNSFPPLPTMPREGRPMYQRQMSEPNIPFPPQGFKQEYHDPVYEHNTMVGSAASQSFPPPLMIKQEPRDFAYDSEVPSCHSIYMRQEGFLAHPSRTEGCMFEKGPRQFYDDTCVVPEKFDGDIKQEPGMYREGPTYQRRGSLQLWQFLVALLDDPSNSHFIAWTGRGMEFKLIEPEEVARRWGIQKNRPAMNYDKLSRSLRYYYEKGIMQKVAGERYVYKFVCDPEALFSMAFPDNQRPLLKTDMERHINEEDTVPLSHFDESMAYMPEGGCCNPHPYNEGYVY

As for CGCCTC, the binding signal with FLI1 is 1.47 fold enrichment (6-mer frequency, TF over GST control); with ELK1 it was 1.49 fold enrichment (6-mer frequency, TF over GST control); with GABPA it was 1.41 fold enrichment (6-mer frequency, TF over GST control); in the assay with ERG, 1.39 fold enrichment (6-mer frequency, TF over GST control); with ELF1, 1.49 fold enrichment (6-mer frequency, TF over GST control); in the assay with EHF, 1.4 fold enrichment (6-mer frequency, TF over GST control). Moreover, the binding signal in the assay with SPI1 is 1.27 fold enrichment (6-mer frequency, TF over GST control); in the assay with SPIB it was 1.51 fold enrichment (6-mer frequency, TF over GST control); with ELK3, 1.46 fold enrichment (6-mer frequency, TF over GST control); with FEV it was 1.45 fold enrichment (6-mer frequency, TF over GST control); with ETV5, 1.4 fold enrichment (6-mer frequency, TF over GST control); in the assay with HSF1 it was 1.1 fold enrichment (6-mer frequency, TF over GST control). Moreover, the binding signal in the assay with SPIC was 1.33 fold enrichment (6-mer frequency, TF over GST control); with ELF4 it was 1.39 fold enrichment (6-mer frequency, TF over GST control); in the assay with ELK4, 1.14 fold enrichment (6-mer frequency, TF over GST control); with ETV2, 1.51 fold enrichment (6-mer frequency, TF over GST control); with ELF3, 1.49 fold enrichment (6-mer frequency, TF over GST control); in the assay with CRX it was 1.05 fold enrichment (6-mer frequency, TF over GST control). Besides, the binding signal with ETV1 was 1.42 fold enrichment (6-mer frequency, TF over GST control).
